Measured values: PMC5540273 (PLoS ONE, 2017)

Assays:
Conditions in all cases: concentration: 1 μM, replicates: in singlicate; n = 1
[1] = tested on: SBK1
[2] = tested on: SGK2
[3] = tested on: SGK3
[4] = tested on: SGK
[5] = tested on: SIK2
[6] = tested on: SIK
[7] = tested on: SLK
[8] = tested on: T1, SNARK
T1 construct: gene NUAK2

[9] = tested on: SNRK
[10] = tested on: SRC
[11] = tested on: SRMS
[12] = tested on: SRPK1
[13] = tested on: SRPK2
[14] = tested on: SRPK3
[15] = tested on: STK16
[16] = tested on: STK33
[17] = tested on: STK35
[18] = tested on: STK36
[19] = tested on: STK39
[20] = tested on: SYK
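Note: KINOMEscan kinase panel screen.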

Row | SMILES | %Inh [1] | %Inh [2] | %Inh [3] | %Inh [4] | %Inh [5] | %Inh [6] | %Inh [7] | %Inh [8] | %Inh [9] | %Inh [10] | %Inh [11] | %Inh [12] | %Inh [13] | %Inh [14] | %Inh [15] | %Inh [16] | %Inh [17] | %Inh [18] | %Inh [19] | %Inh [20]
1 | CNc1nccc(-c2c(-c3ccc(F)cc3)ncn2CCCN2CCOCC2)n1 [SB-222516] | 0% | 15% | 44% | 10% | 0% | 12% | 5% | 24% | 18% | 0% | 0% | 19% | 0% | 0% | 0% | 21% | 0% | 0% | 8% | 0%
2 | CC(C)N1CCC(n2cnc(-c3ccc(F)cc3)c2-c2ccnc(N)n2)CC1 [SB-223132] | 0% | 0% | 0% | 0% | 4% | 14% | 12% | 0% | 0% | 0% | 0% | 0% | 45% | 6% | 0% | 0% | 0% | 26% | 0% | 19%
3 | CSc1ccc(NC2=C(c3ccccc3Cl)C(=O)NC2=O)cc1 [SB-342411] | 1% | 0% | 14% | 0% | 5% | 0% | 98.7% | 19% | 0% | 38% | 0% | 7% | 0% | 5% | 14% | 0% | 5% | 48% | 19% | 23%
4 | FC(F)(F)c1ccc(-c2nn3ncccc3c2-c2ccnc(Nc3cccc(C(F)(F)F)c3)n2)cc1 [GW828205] | 0% | 0% | 18% | 0% | 0% | 47% | 21% | 0% | 0% | 0% | 30% | 0% | 36% | 8% | 14% | 5% | 0% | 0% | 0% | 20%
5 | COc1ccc(NC(=O)Nc2ccc(C)c(-c3ccc(C(=O)Nc4ccncc4)cc3)c2)cc1 [GSK1398475] | 0% | 0% | 10% | 0% | 0% | 7% | 0% | 0% | 0% | 0% | 0% | 0% | 0% | 0% | 0% | 0% | 0% | 0% | 0% | 0%
6 | FC(F)(F)c1cc(Nc2nccc(-c3c(-c4ccc(Cl)cc4)nn4ncccc34)n2)ccc1Cl [GW829351] | 0% | 0% | 0% | 0% | 0% | 0% | 0% | 0% | 0% | 0% | 27% | 0% | 7% | 4% | 0% | 0% | 0% | 21% | 0% | 2%
7 | Cl.c1ccc(Cn2ncc3cc(Nc4ncnc5ccccc45)ccc32)cc1 [GW273749] | 7% | 0% | 0% | 0% | 0% | 0% | 0% | 10% | 0% | 10% | 0% | 16% | 0% | 0% | 40% | 0% | 0% | 0% | 0% | 18%
8 | CN1CCC(n2cnc(-c3ccc(F)cc3)c2-c2ccnc(NC3CCNCC3)n2)CC1 [SB-229482] | 0% | 87% | 0% | 0% | 0% | 12% | 0% | 0% | 1% | 0% | 28% | 0% | 27% | 16% | 12% | 0% | 0% | 24% | 47% | 0%
9 | Cl.Fc1ccccc1COc1ccc(Nc2ncnc3ccc(-c4nnc(C(F)(F)F)o4)cc23)cc1Cl [GW424170] | 0% | 0% | 0% | 0% | 0% | 1% | 20% | 0% | 0% | 0% | 0% | 0% | 3% | 0% | 0% | 0% | 0% | 0% | 0% | 0%
